# System: T1, JNK1
# T1 construct: gene MAPK8
# 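Further: kd values determined as follow-up on hits from a single-replicate KINOMEscan panel screen.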
row,Compound,Kd [nM]
1,CCC(=O)c1c(-c2ccccc2)c2cc(Cl)ccc2c(=O)n1Cc1cc(C(=O)NC2CC2)n(C)n1,20
2,CCC(=O)c1c(-c2ccccc2)c2cc(Cl)ccc2c(=O)n1Cc1cc(S(C)(=O)=O)n(CC(N)=O)n1,160
3,CCC(=O)c1c(-c2ccccc2)c2cc(Cl)ccc2c(=O)n1Cc1cc(S(C)(=O)=O)n(CCC(C)(C)O)n1,19
4,CCC(=O)c1c(-c2ccccc2)c2cc(Cl)ccc2c(=O)n1Cc1cc(S(C)(=O)=O)n(CC(F)F)n1,37
5,CCC(=O)c1c(-c2ccccc2)c2cc(Cl)ccc2c(=O)n1Cc1ccc(C(=O)O)cc1,66
6,COC(=O)c1c(-c2ccccc2)c2cc(Br)ccc2c(=O)n1Cc1ccc(S(C)(=O)=O)cc1,480
7,COC(=O)c1c(-c2ccccc2)c2cc(Br)ccc2c(=O)n1Cc1ccc(NC(=O)CCC(=O)O)cc1,58

# System: T2, JNK2
# T2 construct: gene MAPK9
row,Compound,Kd [nM]
1,CCC(=O)c1c(-c2ccccc2)c2cc(Cl)ccc2c(=O)n1Cc1cc(C(=O)NC2CC2)n(C)n1,10
2,Nc1nc(-c2ccccc2F)c(-c2ccnc3ccccc23)s1 [GW560459],1200
3,CCC(=O)c1c(-c2ccccc2)c2cc(Cl)ccc2c(=O)n1Cc1cc(S(C)(=O)=O)n(CC(N)=O)n1,120
4,CCC(=O)c1c(-c2ccccc2)c2cc(Cl)ccc2c(=O)n1Cc1cc(S(C)(=O)=O)n(CCC(C)(C)O)n1,15
5,CCC(=O)c1c(-c2ccccc2)c2cc(Cl)ccc2c(=O)n1Cc1cc(S(C)(=O)=O)n(CC(F)F)n1,33
6,CCC(=O)c1c(-c2ccccc2)c2cc(Cl)ccc2c(=O)n1Cc1ccc(C(=O)O)cc1,77
7,COC(=O)c1c(-c2ccccc2)c2cc(Br)ccc2c(=O)n1Cc1ccc(S(C)(=O)=O)cc1,350
8,COC(=O)c1c(-c2ccccc2)c2cc(Br)ccc2c(=O)n1Cc1ccc(NC(=O)CCC(=O)O)cc1,66

# System: T3, JNK3
# T3 construct: gene MAPK10
row,Compound,Kd [nM]
1,CCC(=O)c1c(-c2ccccc2)c2cc(Cl)ccc2c(=O)n1Cc1cc(C(=O)NC2CC2)n(C)n1,3.8
2,Nc1nc(-c2ccccc2F)c(-c2ccnc3ccccc23)s1 [GW560459],610
3,CCC(=O)c1c(-c2ccccc2)c2cc(Cl)ccc2c(=O)n1Cc1cc(S(C)(=O)=O)n(CC(N)=O)n1,60
4,CCc1nc(-c2cccc(C)c2)c(-c2ccncc2)s1,81
5,CCC(=O)c1c(-c2ccccc2)c2cc(Cl)ccc2c(=O)n1Cc1cc(S(C)(=O)=O)n(CCC(C)(C)O)n1,4.6
6,CCC(=O)c1c(-c2ccccc2)c2cc(Cl)ccc2c(=O)n1Cc1cc(S(C)(=O)=O)n(CC(F)F)n1,9.2
7,CCC(=O)c1c(-c2ccccc2)c2cc(Cl)ccc2c(=O)n1Cc1ccc(C(=O)O)cc1,12
8,COC(=O)c1c(-c2ccccc2)c2cc(Br)ccc2c(=O)n1Cc1ccc(S(C)(=O)=O)cc1,73
9,COC(=O)c1c(-c2ccccc2)c2cc(Br)ccc2c(=O)n1Cc1ccc(NC(=O)CCC(=O)O)cc1,13

# System: KIT
row,Compound,Kd [nM]
1,CCCNC(=O)Nc1ccc(Oc2ncnc3ccn(C)c23)cc1,67
2,CC(C)(C)c1ccc(C(=O)Nc2cn3cc(-c4ccccc4)ccc3n2)cc1,> 10000
3,COc1cc2nccc(Nc3ccc(OCc4ccc(NC(C)=O)cc4)cc3)c2cc1OC.Cl [GW440135],7.4
4,Cl.NS(=O)(=O)c1cccc(Nc2cc(-c3ccc(F)cc3)n[nH]2)c1 [GW824645],16
5,COc1ccc(-n2cnc3c(N)ncnc32)cc1 [SKF-97236],200
6,Nc1n[nH]c2ncc(-c3ccccc3)cc12 [SB-517081],92

# — publication PMC5540273 (PLoS ONE, 2017)
